Experimental data from PubChem BioAssay AID1159580 (chemical genetic matrix, 2015).
Hit rate of the full screen: of about 5,500 compounds, about 2,000 (36%) were called active. Roughly 18% stayed inconclusive and do not appear here. Cut-off read from the data, not from the text of the source: active = normalized growth mostly below about 0.91 (no sharp cut-off); inconclusive = no clear call, values can overlap the other calls; inactive = mostly above about 0.92. The list shows a part of the results.

Experiment: chemical genetic growth profiling, strain panel (AID 1159580);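 note: tested at 20 µM; growth read once vehicle control cultures reached saturation at 30 °C; 1 = growth at the plate median or of vehicle wells; lower values mean less growth of the strain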
Conditions: S. cerevisiae deletion strains, growth OD
[1] = locus YDL101C, strain DUN1, active compounds read low
[2] = locus YHR030C, strain SLT2, active compounds read low
[3] = locus YAR019C, strain CDC15, active compounds read low
[4] = locus YBL105C, strain PKC1, active compounds read low
[5] = locus YBR135W, strain CKS1, active compounds read low
[6] = locus YBR136W, strain MEC1, active compounds read low
[7] = locus YBR160W, strain CDC28, active compounds read low
[8] = locus YDL017W, strain CDC7, active compounds read low
[9] = locus YDL028C, strain MPS1, active compounds read low
[10] = locus YDL108W, strain KIN28, active compounds read low
[11] = locus YDL132W, strain cdc53, active compounds read low
[12] = locus YDL214C, strain PRR2, active compounds read low
[13] = locus YDR052C, strain DBF4, active compounds read low
[14] = locus YDR054C, strain cdc34, active compounds read low
[15] = locus YDR226W, strain ADK1, active compounds read low
[16] = locus YDR477W, strain SNF1, active compounds read low
[17] = locus YER123W, strain YCK3, active compounds read low
[18] = locus YER133W, strain GLC7, active compounds read low
[19] = locus YFL009W, strain cdc4, active compounds read low
[20] = locus YFL029C, strain CAK1, active compounds read low
[21] = locus YFR003C, strain YPI1, active compounds read low
[22] = locus YFR019W, strain FAB1, active compounds read low
[23] = locus YFR028C, strain CDC14, active compounds read low
[24] = locus YGR040W, strain KSS1, active compounds read low
[25] = locus YGR052W, strain FMP48, active compounds read low
[26] = locus YGR092W, strain DBF2, active compounds read low
[27] = locus YHR079C, strain IRE1, active compounds read low
[28] = locus YHR082C, strain KSP1, active compounds read low
[29] = locus YHR205W, strain SCH9, active compounds read low
[30] = locus YIL147C, strain SLN1, active compounds read low
[31] = locus YJL095W, strain BCK1, active compounds read low
[32] = locus YJL128C, strain PBS2, active compounds read low
[33] = locus YJL157C, strain FAR1, active compounds read low
[34] = locus YJR016C, strain ILV3, active compounds read low
[35] = locus YJR066W, strain TOR1 (second series), active compounds read low
[36] = locus YJR066W, strain TOR1, active compounds read low
[37] = locus YKL048C, strain ELM1, active compounds read low
[38] = locus YKL067W, strain YNK1, active compounds read low
[39] = locus YKL101W, strain HSL1, active compounds read low
[40] = locus YKL193C, strain SDS22, active compounds read low
[41] = locus YKL203C, strain TOR2, active compounds read low
[42] = locus YLR113W, strain HOG1, active compounds read low
[43] = locus YLR133W, strain CKI1, active compounds read low
[44] = locus YLR403W, strain SFP1, active compounds read low
[45] = locus YML070W, strain DAK1, active compounds read low
[46] = locus YMR001C, strain CDC5, active compounds read low
[47] = locus YMR205C, strain PFK2 (second series), active compounds read low
[48] = locus YMR277W, strain FCP1, active compounds read low
[49] = locus YNL006W, strain LST8, active compounds read low
[50] = locus YNL020C, strain ARK1, active compounds read low
[51] = locus YNL161W, strain CBK1, active compounds read low
[52] = locus YNL183C, strain NPR1, active compounds read low
[53] = locus YNL207W, strain RIO2, active compounds read low
[54] = locus YNL222W, strain SSU72, active compounds read low
[55] = locus YNL307C, strain MCK1 (second series), active compounds read low
[56] = locus YOL078W, strain AVO1, active compounds read low
[57] = locus YOL136C, strain PFK27, active compounds read low
[58] = locus YOR061W, strain CKA2, active compounds read low
[59] = locus YOR119C, strain RIO1, active compounds read low
[60] = locus YOR231W, strain MKK1, active compounds read low
[61] = locus YOR329C, strain SCD5, active compounds read low
[62] = locus YPL031C, strain PHO85, active compounds read low
[63] = locus YPL153C, strain RAD53, active compounds read low
[64] = locus YPL204W, strain HRR25, active compounds read low
[65] = locus YPL209C, strain IPL1, active compounds read low
[66] = locus YPL256C, strain CLN2, active compounds read low
[67] = locus YPR025C, strain CCL1, active compounds read low
[68] = locus YPR106W, strain ISR1, active compounds read low
[69] = locus YPR111W, strain DBF20, active compounds read low
[70] = strain NNK1, active compounds read low
[71] = strain TSCII, active compounds read low

Measured: normalized growth

COc1c(Br)cc(/C(N)=N\OC(=O)c2c(-c3c(Cl)cccc3Cl)noc2C)cc1Br
inactive: locus YAL013W, strain DEP1, active compounds read low 1.03 | locus YBR229C, strain ROT2, active compounds read low 1.01 | [1] 1 | locus YDR150W, strain NUM1, active compounds read low 1.02 | locus YEL061C, strain CIN8, active compounds read low 0.983 | locus YGR078C, strain PAC10, active compounds read low 1.02 | [2] 1.08 | locus YHR087W, strain rtc3, active compounds read low 1.02 | locus YJR043C, strain POL32, active compounds read low 1.01 | locus YJR075W, strain HOC1, active compounds read low 1.01 | locus YKL190W, strain CNB1, active compounds read low 1.01 | locus YLR039C, strain RIC1, active compounds read low 1.09 | locus YLR058C, strain SHM2 (second series), active compounds read low 1.01 | locus YLR085C, strain ARP6, active compounds read low 1.13 | locus YLR262C, strain YPT6, active compounds read low 1.04 | locus YML094W, strain GIM5, active compounds read low 1.04 | locus YMR219W, strain ESC1, active compounds read low 1.01 | locus YMR263W, strain SAP30, active compounds read low 1 | locus YMR307W, strain GAS1, active compounds read low 1.05 | locus YNL153C, strain GIM3, active compounds read low 0.998 | locus YNL298W, strain CLA4 (second series), active compounds read low 1.05 | locus YNL322C, strain KRE1, active compounds read low 1.01 | locus YNR030W, strain Alg12, active compounds read low 1.03 | locus YPL055C, strain LGE1, active compounds read low 1.07 | locus YPL241C, strain CIN2, active compounds read low 0.98 | locus YPR135W, strain CTF4, active compounds read low 1.17

Cc1onc(-c2c(Cl)cccc2Cl)c1C(=O)O/N=C(/N)Cc1ccc(C(C)(C)C)cc1
active: [2] 1.22 [resistant]
inactive: [3] 0.991 | [4] 0.986 | [5] 0.988 | [6] 0.995 | [7] 0.983 | [8] 0.988 | [9] 0.993 | [1] 0.986 | [10] 0.989 | [11] 0.983 | [12] 0.982 | [13] 0.987 | [14] 0.989 | [15] 0.993 | [16] 1 | [17] 0.998 | [18] 0.999 | [19] 0.987 | [20] 0.986 | [21] 0.996 | [22] 0.995 | [23] 0.989 | [24] 0.999 | [25] 1.15 | [26] 0.983 | [27] 1.12 | [28] 1.16 | [29] 0.993 | [30] 0.987 | [31] 1.15 | [32] 0.953 | [33] 0.991 | [34] 0.992 | [35] 0.986 | [36] 1.17 | [37] 0.999 | [38] 1 | [39] 0.998 | [40] 0.989 | [41] 1.06 | [42] 1.08 | [43] 0.991 | [44] 0.994 | [45] 0.99 | [46] 0.989 | [47] 1 | [48] 0.994 | [49] 0.994 | [50] 1.01 | [51] 0.995 | [52] 1.14 | [53] 0.992 | [54] 0.987 | [55] 0.995 | [56] 0.985 | [57] 1.02 | [58] 1.01 | [59] 1.05 | [60] 1.08 | [61] 0.997 | [62] 1.02 | [63] 1 | [64] 1.02 | [65] 1 | [66] 1.1 | [67] 0.986 | [68] 0.994 | [69] 0.988 | [70] 0.997 | [71] 0.99

Cc1onc(-c2c(F)cccc2Cl)c1/C(N)=N\OC(=O)c1ccc(C(C)(C)C)cc1
active: [2] 1.17 [resistant]
inactive: [3] 0.989 | [4] 0.998 | [5] 0.985 | [6] 0.986 | [7] 0.989 | [8] 0.993 | [9] 0.985 | [1] 0.98 | [10] 0.978 | [11] 0.989 | [12] 0.971 | [13] 0.994 | [14] 1 | [15] 0.989 | [16] 0.976 | [17] 0.948 | [18] 0.967 | [19] 0.987 | [20] 1 | [21] 0.997 | [22] 0.982 | [23] 0.984 | [24] 0.975 | [25] 1.1 | [26] 1 | [27] 1.08 | [28] 1.11 | [29] 0.986 | [30] 0.981 | [31] 1.11 | [32] 0.957 | [33] 0.963 | [34] 0.982 | [35] 0.932 | [36] 1.12 | [37] 0.983 | [38] 0.994 | [39] 0.972 | [40] 0.991 | [41] 1.05 | [42] 1 | [43] 0.988 | [44] 0.968 | [45] 0.966 | [46] 0.987 | [47] 0.987 | [48] 0.992 | [49] 0.988 | [50] 0.978 | [51] 0.991 | [52] 1.11 | [53] 0.99 | [54] 0.99 | [55] 0.998 | [56] 0.982 | [57] 0.956 | [58] 0.967 | [59] 1.02 | [60] 1.05 | [61] 0.996 | [62] 0.991 | [63] 0.973 | [64] 0.979 | [65] 0.993 | [66] 1.05 | [67] 0.99 | [68] 0.988 | [69] 0.986 | [70] 0.99 | [71] 0.99
